# Screening results as filed in PubChem BioAssay.
# Six1-Eya2 blk – Six1/Eya2 interaction inhibition; Q15475+O00167; AlphaScreen GST-Six1/His-Eya2 binding, biochemical; hits give low values; activity change, % (no concentration beside the values); hit rate 0.56% among 360,000; AID 651725; in the data active = activity change below about -65%; inconclusive = mostly about -30% to -63%; note: % is set by controls: 0 for no effect and ±100 for the full control effect
#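 Compounds are tested against tagged Six1 and Eya2 proteins bridged by glutathione donor and nickel acceptor beads; after a one-hour incubation at 37 °C without light, AlphaScreen emission is recorded.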
# BAZ2B block – blocks human BAZ2B. Q9UIF8. AlphaScreen BAZ2B-H3K14Ac peptide displacement. Potency, µM (titrated, usually from 114 µM), for the others: top-dose activity change, negative = inhibition, hits mostly inhibitors. hit rate 4.4% among 360,000. AID 504333; note: potency is the fitted concentration of half-maximal effect; % is set by controls: 0 for no effect and ±100 for the full control effect; nearly all actives have a fitted effect of over 60% in size
#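 BAZ2B (50 nM) with biotin-H3(5-23)K14Ac peptide (50 nM) in PBS pH 7.4, 0.01% Tween-20, preformed 30 min, then compound 30 min at room temperature; top concentration 110uM. AlphaScreen streptavidin donor/nickel chelate acceptor beads (10 ug/mL final), 20 min dark, signal read.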
# G9a inh – inhibitors of human histone lysine methyltransferase G9a; Potency, µM (series often up to 102 µM), without a hit: top-dose activity, negative = inhibition, usual class: inhibitors; G9a H3K9 monomethylation, AlphaScreen, 2 h; Q96KQ7; hit rate 8.8% among 350,000; AID 504332; note: potency is the fitted concentration of half-maximal effect; % is set by controls: 0 for no effect and ±100 for the full control effect; nearly all actives have a fitted effect of over 75% in size
# Target sequence (Q96KQ7 913-1193 limits assumed): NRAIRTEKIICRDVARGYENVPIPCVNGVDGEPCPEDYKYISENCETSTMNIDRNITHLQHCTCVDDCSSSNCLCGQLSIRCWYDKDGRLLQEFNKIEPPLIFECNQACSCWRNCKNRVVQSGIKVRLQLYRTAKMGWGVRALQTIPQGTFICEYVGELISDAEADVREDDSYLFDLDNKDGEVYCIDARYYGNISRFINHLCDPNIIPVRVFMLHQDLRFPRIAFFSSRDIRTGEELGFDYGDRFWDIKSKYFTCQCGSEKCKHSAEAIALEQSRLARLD
#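 G9a (20 nM) preincubated 15 min RT with compounds, then 500 nM biotinylated H3K9 peptide and 20 uM SAM added; 2 h RT reaction. Monomethyl-H3K9 product detected by AlphaScreen with anti-H3K9me1 antibody, streptavidin donor and anti-rabbit IgG acceptor beads.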
# JMJD2A Tudor – blocks the human JMJD2A Tudor domain; AlphaScreen JMJD2A-Tudor / H3K4me3 peptide binding; Potency, µM (highest dose often 114 µM), without a hit: at the top dose activity change, negative = inhibition, usual class: inhibitors; hit rate 4.4% among 390,000; AID 504339; note: potency is the fitted concentration of half-maximal effect; % is set by controls: 0 for no effect and ±100 for the full control effect; nearly all actives have a fitted effect of over 50% in size
# HP1b chromo inh – inhibitors of HP1-beta chromodomain binding to methylated histone tails. P83916. AlphaScreen HP1-beta / biotin-H3K9me3 peptide binding. Potency, µM (series often up to 114 µM), for inactives: top-dose activity change, negative = inhibition, usual class: inhibitors. hit rate 0.56% among 390,000. AID 540317; note: potency is the fitted concentration of half-maximal effect; nearly all actives have a fitted effect of over 70% in size
# Target sequence (P83916 whole entry, looked up): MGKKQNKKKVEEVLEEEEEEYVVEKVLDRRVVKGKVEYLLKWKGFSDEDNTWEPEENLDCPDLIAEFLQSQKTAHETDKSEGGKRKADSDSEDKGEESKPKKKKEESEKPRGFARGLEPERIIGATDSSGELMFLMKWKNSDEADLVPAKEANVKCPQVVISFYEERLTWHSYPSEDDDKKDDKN
#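 AlphaScreen: HP1-beta (50 nM) preformed 30 min with biotin-H3(1-18)K9me3 peptide (50 nM) in PBS pH 7.4, 0.01% Tween-20. Compound added for 30 min at RT, then streptavidin donor/nickel chelate acceptor beads (10 ug/mL) for 30 min.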
# CtBP-E1A inh – inhibitors of CtBP/E1A interaction; AlphaScreen GST-E1A/His-CtBP binding, 1536-well; hits give low values; activity change, % (no concentration beside the values); hit rate 0.49% among 340,000; in the data active = activity change below about -65%; inconclusive = mostly about -30% to -63%; note: % is set by controls: 0 for no effect and ±100 for the full control effect
#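 Protein mix (5X: 125 nM each GST-E1A, His-CtBP) was incubated with pinned compound 2 h at 37 deg C in dark, in 50 mM Tris pH 8.0 buffer with 300 mM NaCl. Glutathione donor and nickel acceptor beads followed; AlphaScreen signal read after 1 h.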
# Numbers without * were called inactive; ? = inconclusive; · = no result given; [ ] = dose if it differs, or a comment. A selection: hits, their analogues and other compounds. The true share with any hit is near 10%. Unless noted, calls come from the whole dose curve; as a rule, active = well fitted inhibition curve with a large enough effect; inconclusive = small, poorly fitted or top-dose-only effect; inactive = no such curve, though single readings can be large or run the other way.
SMILES,Six1-Eya2 blk,BAZ2B block,G9a inh,JMJD2A Tudor,HP1b chromo inh,CtBP-E1A inh
Cc1nc(Cl)cc(N/N=C/c2ccc(O)cc2)n1,-3,0%,12%,-11%,28%,·
CCC(=O)N1c2ccccc2CC1C(=O)NCCc1ccc(OC)cc1OC (stereo unspecified),·,-17%,0%[12.7 µM],-7%,26%,·
O=C(O)c1cccc(N=NN2CCOCC2)c1,-3,-23%,16µM*,-7%,38%,3
COc1ccc(/C=N/Nc2ncnc(Cl)c2N)cc1OC,-29,?,50µM*,-25%,2%,-23
C(=N\N(c1ccccc1)c1ccccc1)/c1ccc(N2CCOCC2)s1,-20,?,13µM*,?,?,-10
CCN(CC)c1ccc(NC(=O)CCc2c(C)nc3ncnn3c2C)c(C)c1,·,-17%,18µM*,-17%,15%,·
COc1ccc(CN2CCC(C(=O)Nc3ccc(Oc4ccccc4)nc3)CC2)cc1F,-11,-31%,12%,-25%,20%,-6
COc1ccc(N2CCN(C(=O)c3ccccc3N(C)S(=O)(=O)c3ccc(C)cc3)CC2)cc1,-24,40µM*,?,?,-30%,7
CCOc1ccc(C2/C(=C(/O)c3ccc(S(=O)(=O)N4CCCCC4)cc3)C(=O)C(=O)N2CCCOC)cc1OC (stereo unspecified),-1,-22%,79µM*,-4%,35%,3
Cc1cc(Br)ccc1NS(=O)(=O)c1c(C)[nH]c(=O)[nH]c1=O,9,-1%,45µM*,-12%,25%,11
N#Cc1cccc(-c2nccc(NCc3cccnc3)n2)c1,·,·,15%[0.501 µM],·,·,·
CSc1ccc(Cn2c(C)c(C(=O)NCCC#N)sc2=O)cc1,0,·,·,·,·,0
CCCC(=O)Nc1ccc2c(c1)nc1n2CCN(CCOC)C1,13,0%,25µM*,-10%,45%,-22
CC(C)Oc1ccc(CNC(=O)Cn2ncn3nc(-c4cccs4)cc3c2=O)cc1,·,-21%,-44%[59 µM],-5%,22%,·
Cc1cc(O)c2c(c1O)C(=O)c1c(O)cc(C)c(O)c1C2=O,·,·,-35%[2.33 µM],·,·,·
CCc1ccc(N(C(=O)CNC(=O)c2ccco2)C(C(=O)NC2CCCC2)c2cccnc2)cc1 (stereo unspecified),0,5%,6%,50µM*,-4%,7
CCOc1ccc2cc(C3CC(c4ccco4)=NN3S(C)(=O)=O)c(=O)[nH]c2c1 (stereo unspecified),-8,-32%,·,50µM*,?,2
COc1ccccc1CCNC(=O)C1CCN(c2nnc(-n3cccc3CNc3ccc(C)cc3)s2)CC1,·,-8%,-7%[59 µM],-19%,14%,·
C[n+]1ccccc1/C=C/c1ccccc1Cl,-8,56µM*,?,-11%,4%,5
Cc1cc(C)c(S(=O)(=O)Nc2ccc[nH]c2=O)c(C)c1,-7,1%,8.9µM*,-18%,21%,-2
Cc1ccc(CNC(=O)Cn2c(=O)cc(C)c3c(C)nn(-c4cccc(F)c4)c32)cc1,·,-1%,6%[59 µM],-1%,-2%,·
CC(/C=C/c1ccc(N(C)C)cc1)=N\N=C(/N)SC1CC(=O)N(c2ccc(C(=O)O)cc2)C1=O (stereo unspecified),-10,50µM*,?,32µM*,?,-6
COCc1cc(C)nc(OCC(=O)N/N=C/c2ccc(O)cc2O)c1C#N,-84*,40µM*,28%,-34%,44%,-88*
CCCCCCCCCCCC(=O)N(CCO)CCO,·,·,-4%[12.7 µM],·,·,·
CCc1nnc2c3ccccc3nc(Nc3ccc(C(C)=O)cc3)n12,·,7%[57.1 µM],4%[59 µM],-15%,21%,·
SMILES,Six1-Eya2 blk,BAZ2B block,G9a inh,JMJD2A Tudor,HP1b chromo inh,CtBP-E1A inh
CCCn1nnnc1NCc1ccc(N2CCCC2)cc1,-5,-3%,3.5µM*,-32%,12%,-6
Cn1c(=O)c(C(=O)COC(=O)c2cc(C(F)(F)F)nc3c(C(F)(F)F)cccc23)c(N)n(CC2CC2)c1=O,·,-39%,50µM*,·,·,·
CCOc1ccccc1OCC(=O)Nc1cccc(S(=O)(=O)NC2=NCCCCC2)c1,-10,-5%,23%[12.7 µM],6%,30%,-1
COc1ccc(Nc2nc(C(=O)NCc3ccco3)cs2)cc1,-20,79µM*,?,?,-10%,·
COc1ccc(S(=O)(=O)N(C)C)cc1NCC(=O)Nc1ccc(Br)c(C)c1,-2,?,-11%,-18%,10%,-5
COc1cccc(C(=O)N2CCN(C(=O)Cc3ccccc3)CC2)c1,5,-2%,12%,-15%,32%,-4
COc1cc(CNc2ccc(N3CCCCC3)cc2)ccc1OCC(=O)NC(C)(C)C,?,32µM*,14µM*,45µM*,?,?
CCN(CCCNC(=O)C1CCC(=O)N1Cc1ccc(C)cc1)c1cccc(C)c1 (stereo unspecified),-10,?,20%[0.501 µM],?,-17%,1
COc1cc([N+](=O)[O-])ccc1NC(=O)CSc1ccccn1,·,-16%,7%,·,·,·
COC(=O)c1ccc(NC(=S)N2CCN(C(=O)c3ccco3)CC2)cc1,1,-21%,32µM*,-7%,9%,-2
O=C(COC(=O)C12CC3CC(CC(O)(C3)C1)C2)NCc1ccco1,·,·,·,-25%,23%,·
CN(CC(=O)NCc1ccccc1)Cc1ccc(Cl)cc1,0,-1%,-8%,-5%,26%,-1
Cc1cc(C)cc(NC(=O)CN(C)S(=O)(=O)c2ccc3[nH]c4c(c3c2)CCCC4)c1,·,-35%,?,?,8%,·
O=C(Nc1ncccn1)c1cc([N+](=O)[O-])cc([N+](=O)[O-])c1,5,-1%,15%[59 µM],-26%,8%,-1
CCCCC(OC(=O)CNC(=O)c1ccccc1)C(=O)Nc1cc(C(F)(F)F)ccc1Cl (stereo unspecified),·,·,·,-12%,·,·
O=c1c2sc3ccccc3c2n(Cc2ccc(F)cc2)c(=O)n1Cc1ccco1,·,-15%,-6%[59 µM],-15%,23%,·
COc1ccc(N2CCN(C(=O)CN3CCN(c4nc(-c5ccc(F)cc5)cs4)CC3)CC2)cc1,1,20µM*,?,32µM*,?,-2
CCOC(=O)c1[nH]c2ccccc2c1NC(=O)c1ccccc1OC,·,79µM*,?,-29%,5%,·
Cc1cc(C(=O)C(C)OC(=O)c2cnccn2)c(C)n1-c1ccccc1 (stereo unspecified),-5,25µM*,56µM*,?,-12%,-3
